High-throughput results: PubChem, National Center for Advancing Translational Sciences (NCATS)
The list is not random: actives were taken first. Their share in the collection is about 2.4%.
Pol iota inh = qHTS for Inhibitors of Polymerase Iota; Pol iota fluorescent replication assay, 10 min; Potency, µM (titrated, usually from 115 µM), without a hit: at the top dose activity, negative = inhibition, hits mostly inhibitors; actives 1% (n = 390,000)
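Pol iota at 10 nM preincubated 15 min with compounds at room temperature; reaction started with fluorescent substrate, 50 nM final. Fluorescence read kinetically at 0 and 10 min; buffer-only wells as negative control.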
POLH inh = qHTS for Inhibitors of Polymerase Eta; recombinant Pol eta, fluorescent DNA replication assay; Potency, µM (series often up to 114 µM), for the others: top-dose activity change, negative = inhibition, actives largely listed as inhibitors; actives 1.2% (n = 390,000); AID 588591, 2011; note: % is set by controls: 0 for no effect and ±100 for the full control effect
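Pol eta at 10 nM preincubated with compounds 15 min at room temperature; reaction started with fluorescent substrate (50 nM final) and read kinetically at 0 and 10 min.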
WRN helicase inh = qHTS for Inhibitors of WRN Helicase; Bifunctional 3'-5' exonuclease/ATP-dependent helicase WRN (Homo sapiens), Q14191; WRN helicase unwinding, fluorescent forked duplex, kinetic; Potency, µM (series often up to 114 µM), without a hit: top-dose activity change, negative = inhibition, actives largely listed as inhibitors; actives 0.46% (n = 360,000); AID 651768, 2012; note: % is set by controls: 0 for no effect and ±100 for the full control effect; nearly all actives have a fitted effect of over 55% in size
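Primary qHTS, 1536-well format. 20 nM WRN + compound, 15 min RT; start with 100 nM forked fluorophore/quencher duplex, 2 mM ATP (final); kinetic read ex 525/em 598 nm.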
Pol kappa inh = qHTS for Inhibitors of Polymerase Kappa | DNA polymerase kappa (Homo sapiens), Q9UBT6 | purified Pol kappa, fluorescent DNA synthesis assay, 10 min | Potency, µM (top dose mostly 107 µM), for inactives: at the top dose activity, negative = inhibition, most hits filed as inhibitors | actives 0.53% (n = 400,000) | AID 588579, 2011; note: % is set by controls: 0 for no effect and ±100 for the full control effect
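Fluorescent qHTS in 1536-well format: enzyme (10 nM) and compound sat 15 min at room temperature before 50 nM substrate (final) was added. Signal taken at 0 and 10 min; no-enzyme buffer wells were negative controls.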
POLB inh = qHTS Assay for Inhibitors of DNA Polymerase Beta. P06746. Pol beta primer extension/strand displacement, fluorescence kinetic. Potency, µM (highest dose often 114 µM), inactives show at the top dose activity change, negative = inhibition, most hits filed as inhibitors. actives 1.3% (n = 340,000); note: % is set by controls: 0 for no effect and ±100 for the full control effect
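Human Pol beta at 10 nM; strand-displacement substrate 50 nM final. Compound exposure 15 min at room temperature before start, reaction 10 min at room temperature.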
FEN1 inh = qHTS Assay for the Inhibitors of Human Flap endonuclease 1 (FEN1); Potency, µM (titrated, usually from 114 µM), for inactives: at the top dose activity change, negative = inhibition, usual class: inhibitors; Recombinant FEN1 flap cleavage, fluorescence, 15 min; actives 0.35% (n = 390,000); P39748; note: % is set by controls: 0 for no effect and ±100 for the full control effect; nearly all actives have a fitted effect of over 65% in size
Target sequence (P39748 whole entry, looked up): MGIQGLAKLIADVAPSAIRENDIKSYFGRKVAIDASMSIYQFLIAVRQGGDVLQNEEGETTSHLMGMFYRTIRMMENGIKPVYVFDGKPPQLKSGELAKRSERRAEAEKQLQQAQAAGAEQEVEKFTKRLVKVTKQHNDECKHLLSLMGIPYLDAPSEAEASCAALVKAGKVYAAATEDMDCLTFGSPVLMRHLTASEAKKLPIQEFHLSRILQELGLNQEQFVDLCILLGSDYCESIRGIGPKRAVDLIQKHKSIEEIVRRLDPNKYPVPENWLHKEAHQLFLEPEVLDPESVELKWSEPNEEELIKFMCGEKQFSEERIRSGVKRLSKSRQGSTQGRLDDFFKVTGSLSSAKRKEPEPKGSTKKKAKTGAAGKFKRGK
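Potency values derive from four-parameter Hill fits of normalized qHTS data. The reaction used 10 nM FEN1 preincubated 15 min at room temperature with compound, then 50 nM DNA substrate, read at 0 and 15 min.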
* hit, by the source's call; ? = inconclusive; nt = not tested or not shown; [ ] = dose if it differs, or a comment. Calls come from the whole dose curve; as a rule, active = well fitted curve in the direction sought with a large enough effect; inconclusive = small, poorly fitted or top-dose-only effect, or another doubt; inactive = no such curve, though single readings can be large; an effect the other way counts as inactive or inconclusive. Potency is the fitted concentration of half-maximal effect.

SMILES | Pol iota inh | POLH inh | WRN helicase inh | Pol kappa inh | POLB inh | FEN1 inh
COc1cc(NC(=O)c2ccc([N+](=O)[O-])o2)ccc1NC(=O)c1ccco1 | -3% | 4% | 5% | 1% | 0.35µM* | -13%
COc1ccc(CCNC(=O)c2ccc3nc(-c4ccco4)c(-c4ccco4)nc3c2)cc1OC | 13µM* | 79µM* | 35µM* | 45µM* | 35µM* | ?
Cc1ccc(NCCC(=O)c2ccc(Cl)cc2)cc1C | 100µM* | 2% | 7% | 2% | 25% | -2%
Cc1ccc(C(=O)c2ccc([N+](=O)[O-])cc2)cc1 | 34% | -12% | 17% | 3% | -9% | 4%
COc1ccc(C)cc1NC(=O)c1ccc2nc(Cc3ccccc3)oc2c1 | 19% | -25% | nt | -6%[60.1 µM] | -3% | 12%
O=c1c2c3nc4ccccc4nc3n(Cc3ccccc3)c2ncn1Cc1ccco1 | ? | 18µM* | ? | ? | 28µM* | -18%
Cc1cc(C)c(S(=O)(=O)N(CC(=O)NCc2cccnc2)C2CCCCC2)c(C)c1 | 89µM* | -6% | 4% | -9% | -27% | 1%
COc1ccc(CCNC(=O)c2ccc(N3CCCCS3(=O)=O)cc2)cc1OC | 79µM* | 2% | -13% | -35% | ? | 19%
O=C(NCCc1ccccc1)[C@@H]1CC=C[C@@H]2CCN(C3CC3)C(=O)[C@@H]21 | -3% | nt | nt | -9% | nt | -10%
COc1ccc(N(C)C(=O)c2cn(C3CCCCC3)c(=O)c3c2c2ccccc2n3C)cc1 | 6% | -20% | nt | 2% | ? | 2%
COc1ccccc1NC(=O)CSc1nc(-c2ccc(C(C)(C)C)cc2)c(C#N)c(=O)[nH]1 | -29% | nt | nt | -20% | 79µM* | -12%
CCCN1C(C(=O)c2ccccc2)=C(OC(=O)c2ccc(C)cc2)c2ccccc2S1(=O)=O | 31% | -16% | nt | 13% | -1% | -1%
Cn1cccc1C(=O)N1CCC[C@@]2(CCN(c3ccncc3)C2)C1 | nt | nt | nt | -4%[60.1 µM] | nt | nt
Cc1ccc(C(=O)CSc2nccn2-c2ccccc2)cc1 | -6% | -16% | -6% | -7% | 56µM* | -9%
COc1cccc(CNC(=O)CSC2=Nc3ccccc3N=C(c3ccc(F)cc3)C2)c1 | -10% | -9% | nt | -9%[60.1 µM] | 7% | 14%
Cc1nc(NC2=NCN(CCCN3CCOCC3)CN2)nc2c(C)cccc12 | ? | -2% | 86% | -12% | -27% | 40µM*
CCC1C(=O)CC2CCN3C(=O)CCC1C23 (configuration not stated) | 18% | nt | nt | 5% | nt | -12%
CCOc1cc(C(=O)NCC(c2ccc(N(C)C)cc2)N2CCOCC2)cc(OCC)c1OCC (configuration not stated) | 24% | -10% | nt | -7%[60.1 µM] | -1% | 17%
CCc1ccc2oc(-c3cc(NC(=O)COc4ccc(C)cc4)ccc3O)nc2c1 | 14% | nt | nt | 4% | nt | 11%
COCCn1c(=O)c(-c2ccc(Cl)cc2)nc2cnc(Nc3ccccc3)nc21 | nt | nt | nt | 0%[60.1 µM] | nt | nt
CCN(CC)S(=O)(=O)c1cccc(N=NC2=C(O)CCCC2=O)c1 | 37% | -6% | 1% | -12% | -10% | -4%
COC/C=C/C1=CC2=CC(=O)C(C)(OC(=O)c3cnc4ccccc4n3)C(=O)C2=CN1CC(C)C (configuration not stated) | ? | 25µM* | -11% | ? | nt | ?
O=C(/C=C/c1ccc(Cl)cc1)c1cccnc1 | ? | -9% | ? | -1% | 6% | -14%
CCOc1ccc(-c2nnc(SCc3nc4ccccc4[nH]3)n2N)cc1 | ? | -6% | -5% | 0% | 50µM* | 5%
O=C(CSc1nc2ccsc2c(=O)n1Cc1ccccc1)NCc1ccco1 | 42% | -11% | -3% | -2% | 6% | -17%
SMILES | Pol iota inh | POLH inh | WRN helicase inh | Pol kappa inh | POLB inh | FEN1 inh
CN(C)N1C(=O)/C(=C/c2ccco2)SC1=Nc1ccccc1 | ? | -3% | -8% | -19% | nt | 1%
CC(C)CN(C(=O)C1CC1)c1c(N)n(Cc2ccccc2)c(=O)[nH]c1=O | 34% | -11% | 5% | -7% | nt | 1%
COc1ccc(NC(C)=O)cc1NC(=O)CSc1nc2ncccc2[nH]1 | 2% | -14% | ? | -9% | -7% | -9%
COCCCNC(=O)c1ccc2c3c(onc13)-c1ccccc1C2=O | ? | 45µM* | 22µM* | -13% | 6% | 45µM*
Cc1cccc(CN2CCN(CC(=O)NCCc3ccc(Cl)cc3)C2=O)c1 | 19% | -15% | nt | -9% | 2% | -11%
Cc1c(C(=O)N(Cc2ccco2)Cc2cccs2)oc2ccccc12 | 40µM* | ? | -33% | ? | nt | -10%
CNc1nc(-c2ccc(N(C)C)cc2)nc2ccccc12 | nt | nt | nt | -20%[60.1 µM] | nt | nt
Cn1nc([N+](=O)[O-])nc1S(C)(=O)=O | ? | -4% | -4% | ? | 89µM* | -10%
Cn1cc(/C=C2\SC(=S)N(NC(=O)c3cccc(Cl)c3)C2=O)c2ccccc21 | 20% | 14% | 20µM* | 10% | 0% | 8%
CCOc1ccc(Nc2nc(-c3cccc(Cl)c3)c3c(n2)-c2ccccc2OC3)cc1 | -9% | -8% | nt | ? | ? | ?
Cc1ccc(NC(=O)NNC(=O)c2cc3ccccc3cc2O)cc1C | ? | -16% | -1% | -24% | ? | -14%
COc1ccc(CCNC(=O)c2ccc3c(c2)c(C)c(C)n3Cc2ccc(F)cc2)c(OC)c1OC | -9% | 3% | nt | -8% | 1% | -8%
CN(C)S(=O)(=O)c1cccc(NC(=S)Nc2cccc3cnccc23)c1 | 2.8µM* | -17% | -35% | -20% | 1% | ?
Cc1ccc(C(=O)N2CCN(c3ccc([N+](=O)[O-])cc3)CC2)o1 | 6% | -20% | 5% | -4% | 89µM* | 10%
O=c1c2ccccc2sc2ccc(NCCCN3CCOCC3)cc12 | ? | ? | -17% | 5% | nt | 45µM*
O=C(Cn1ncc2c3ccccc3n(Cc3cccc(Cl)c3)c2c1=O)NCCCc1ccccc1 | ? | -24% | nt | ? | 28µM* | -7%
